From the supplement of paper PMC12282887
± gives the standard deviation of the averaged measurements.

Experiments:
Test in all cases: promoter activity interaction Z-score (Lux/OD deviation from empty-vector control); higher = stronger promoter induction by the compound
[1] = system: E. coli BW25113 acrABp lux reporter
How it was run: (§1)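 At 37°C, E. coli BW25113 reporter cultures in 40 µl LB Lennox in 384-well plates were read for OD600 and luminescence every 30 min for 12 h. Windows were 0–8 h for wild type and 1–9 h for deletion strains, and wells under 10% of the median growth value were removed. The score is the Z-transformed residual of growth-normalised luminescence against a control fit.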

[2] = system: E. coli BW25113 marRABp lux reporter
How it was run: as §1

[3] = system: E. coli BW25113 micFp lux reporter
How it was run: as §1

[4] = system: E. coli BW25113 ompFp lux reporter
How it was run: as §1

[5] = system: E. coli BW25113 robp lux reporter
How it was run: as §1

[6] = system: E. coli BW25113 soxSp lux reporter
How it was run: as §1

[7] = system: E. coli BW25113 tolCp lux reporter
How it was run: as §1

[8] = 1.8 µg/ml, genetic background: wild type
[9] = 1.8 µg/ml, genetic background: ΔmarA
[10] = 1.8 µg/ml, genetic background: Δrob
[11] = 1.8 µg/ml, genetic background: ΔsoxS
[12] = 3.7 µg/ml, genetic background: wild type
[13] = 3.7 µg/ml, genetic background: ΔmarA
[14] = 3.7 µg/ml, genetic background: Δrob
[15] = 3.7 µg/ml, genetic background: ΔsoxS
[16] = 7.3 µg/ml, genetic background: wild type
[17] = 7.3 µg/ml, genetic background: ΔmarA
[18] = 7.3 µg/ml, genetic background: Δrob
[19] = 7.3 µg/ml, genetic background: ΔsoxS
[20] = 14.7 µg/ml, genetic background: wild type
[21] = 14.7 µg/ml, genetic background: ΔmarA
[22] = 14.7 µg/ml, genetic background: ΔsoxS

Which “promoter activity interaction Z-score” value [1, 8] does the source give for `CC[C@H]1OC(=O)[C@H](C)[C@@H](O[C@H]2C[C@@](C)(OC)[C@@H](O)[C@H](C)O2)[C@H](C)[C@@H](O[C@@H]2O[C@H](C)C[C@H](N(C)C)[C@H]2O)[C@](C)(O)C[C@@H](C)C(=O)[C@H](C)[C@@H](O)[C@]1(C)O` [Erythromycin] here?
Its value is 0.453 ± 0.14.

And the “promoter activity interaction Z-score” value [1, 9]?
Its value is 0.681 ± 0.23.

What about the “promoter activity interaction Z-score” value [1, 10] of the same molecule?
Its value is 0.159 ± 0.56.

What about the “promoter activity interaction Z-score” value [1, 11] of the same molecule?
The value was 0.201 ± 0.23.

What about the “promoter activity interaction Z-score” value [1, 12] of the same molecule?
Its value is 0.762 ± 0.17.

And the “promoter activity interaction Z-score” value [1, 13]?
Its value is -1.09 ± 0.061.

What about the “promoter activity interaction Z-score” value [1, 14] of the same molecule?
The value was 0.417 ± 0.063.

And the “promoter activity interaction Z-score” value [1, 15]?
The value was 1.35 ± 1.5.

And the “promoter activity interaction Z-score” value [1, 16]?
Its value is 1.66 ± 0.12.

What about the “promoter activity interaction Z-score” value [1, 17] of the same molecule?
The value was -0.406 ± 0.24.

And the “promoter activity interaction Z-score” value [1, 18]?
The value was 1.7 ± 0.48.

And the “promoter activity interaction Z-score” value [1, 19]?
The value was 2.23 ± 1.1.

What about the “promoter activity interaction Z-score” value [1, 20] of the same molecule?
Its value is 7.47 ± 0.26.

And the “promoter activity interaction Z-score” value [2, 8]?
Its value is 0.316 ± 0.064.

And the “promoter activity interaction Z-score” value [2, 9]?
Its value is 0.0943 ± 0.048.

And the “promoter activity interaction Z-score” value [2, 10]?
Its value is 0.109 ± 0.022.

And the “promoter activity interaction Z-score” value [2, 11]?
Its value is 0.268 ± 0.14.

What about the “promoter activity interaction Z-score” value [2, 12] of the same molecule?
Its value is 0.459 ± 0.1.

What about the “promoter activity interaction Z-score” value [2, 13] of the same molecule?
Its value is 0.54 ± 0.35.

And the “promoter activity interaction Z-score” value [2, 14]?
Its value is 0.617 ± 0.38.

And the “promoter activity interaction Z-score” value [2, 15]?
The value was 0.806 ± 0.22.

And the “promoter activity interaction Z-score” value [2, 16]?
Its value is 1.87 ± 0.21.

What about the “promoter activity interaction Z-score” value [2, 17] of the same molecule?
The value was 1.31 ± 0.22.

And the “promoter activity interaction Z-score” value [2, 18]?
The value was 1.34 ± 0.3.

And the “promoter activity interaction Z-score” value [2, 19]?
Its value is 1.3 ± 0.3.

And the “promoter activity interaction Z-score” value [2, 20]?
Its value is 2.2 ± 0.17.

What about the “promoter activity interaction Z-score” value [2, 21] of the same molecule?
The value was 2.59.

What about the “promoter activity interaction Z-score” value [3, 8] of the same molecule?
The value was 0.913 ± 0.45.

And the “promoter activity interaction Z-score” value [3, 9]?
The value was -0.122 ± 0.027.

What about the “promoter activity interaction Z-score” value [3, 10] of the same molecule?
The value was -0.273 ± 0.066.

What about the “promoter activity interaction Z-score” value [3, 11] of the same molecule?
The value was 0.0903 ± 0.17.

What about the “promoter activity interaction Z-score” value [3, 12] of the same molecule?
The value was 0.742 ± 0.35.

And the “promoter activity interaction Z-score” value [3, 13]?
Its value is -0.1986 ± 0.0018.

And the “promoter activity interaction Z-score” value [3, 14]?
Its value is -0.176 ± 0.13.

What about the “promoter activity interaction Z-score” value [3, 15] of the same molecule?
The value was 0.695 ± 0.24.

What about the “promoter activity interaction Z-score” value [3, 16] of the same molecule?
The value was 0.748 ± 0.99.

And the “promoter activity interaction Z-score” value [3, 17]?
The value was -0.167 ± 0.085.

What about the “promoter activity interaction Z-score” value [3, 18] of the same molecule?
The value was -0.148 ± 0.073.

What about the “promoter activity interaction Z-score” value [3, 19] of the same molecule?
The value was -0.224 ± 0.12.

And the “promoter activity interaction Z-score” value [3, 20]?
The value was -1.13 ± 0.77.

What about the “promoter activity interaction Z-score” value [3, 21] of the same molecule?
Its value is -0.537 ± 0.026.

What about the “promoter activity interaction Z-score” value [3, 22] of the same molecule?
Its value is -0.792 ± 0.2.

And the “promoter activity interaction Z-score” value [4, 8]?
The value was 0.573 ± 0.45.

And the “promoter activity interaction Z-score” value [4, 9]?
Its value is 0.458 ± 0.21.

And the “promoter activity interaction Z-score” value [4, 10]?
Its value is 0.2177 ± 0.0014.

And the “promoter activity interaction Z-score” value [4, 11]?
The value was 0.925 ± 0.37.

What about the “promoter activity interaction Z-score” value [4, 12] of the same molecule?
Its value is 0.894 ± 0.58.

And the “promoter activity interaction Z-score” value [4, 13]?
Its value is 0.288 ± 0.31.

What about the “promoter activity interaction Z-score” value [4, 14] of the same molecule?
Its value is 1.58 ± 1.1.

And the “promoter activity interaction Z-score” value [4, 15]?
The value was 2.48 ± 1.1.

And the “promoter activity interaction Z-score” value [4, 16]?
The value was 1.78 ± 0.84.

And the “promoter activity interaction Z-score” value [4, 17]?
Its value is 1.17 ± 0.52.

And the “promoter activity interaction Z-score” value [4, 18]?
Its value is 1.96 ± 2.

What about the “promoter activity interaction Z-score” value [4, 19] of the same molecule?
Its value is 1.97 ± 0.072.

What about the “promoter activity interaction Z-score” value [4, 20] of the same molecule?
Its value is -0.66 ± 0.73.

What about the “promoter activity interaction Z-score” value [4, 22] of the same molecule?
The value was -1.6.

What about the “promoter activity interaction Z-score” value [5, 8] of the same molecule?
Its value is -0.139 ± 0.59.

What about the “promoter activity interaction Z-score” value [5, 9] of the same molecule?
The value was -0.666 ± 0.22.

What about the “promoter activity interaction Z-score” value [5, 10] of the same molecule?
Its value is -0.816 ± 0.1.

What about the “promoter activity interaction Z-score” value [5, 11] of the same molecule?
Its value is -0.469 ± 0.72.

What about the “promoter activity interaction Z-score” value [5, 12] of the same molecule?
The value was -0.638 ± 0.12.

What about the “promoter activity interaction Z-score” value [5, 13] of the same molecule?
Its value is -2.16 ± 0.55.

And the “promoter activity interaction Z-score” value [5, 14]?
The value was -1.32 ± 0.2.

What about the “promoter activity interaction Z-score” value [5, 15] of the same molecule?
Its value is -0.16 ± 0.77.

What about the “promoter activity interaction Z-score” value [5, 16] of the same molecule?
The value was -2.01 ± 0.31.

What about the “promoter activity interaction Z-score” value [5, 17] of the same molecule?
The value was -2.33 ± 0.13.

What about the “promoter activity interaction Z-score” value [5, 18] of the same molecule?
The value was -2.18 ± 0.23.

What about the “promoter activity interaction Z-score” value [5, 19] of the same molecule?
The value was -2.29 ± 0.77.

And the “promoter activity interaction Z-score” value [5, 20]?
Its value is -2.43 ± 0.2.

And the “promoter activity interaction Z-score” value [5, 21]?
Its value is -3.56 ± 0.35.

And the “promoter activity interaction Z-score” value [6, 8]?
The value was 0.111 ± 0.015.

What about the “promoter activity interaction Z-score” value [6, 9] of the same molecule?
The value was 0.214 ± 0.046.

And the “promoter activity interaction Z-score” value [6, 10]?
Its value is -0.111 ± 0.089.

What about the “promoter activity interaction Z-score” value [6, 11] of the same molecule?
The value was 0.0397 ± 0.3.

And the “promoter activity interaction Z-score” value [6, 12]?
Its value is -0.0179 ± 0.043.

What about the “promoter activity interaction Z-score” value [6, 13] of the same molecule?
Its value is -0.0482 ± 0.098.

What about the “promoter activity interaction Z-score” value [6, 14] of the same molecule?
The value was 0.228 ± 0.28.

What about the “promoter activity interaction Z-score” value [6, 15] of the same molecule?
Its value is 0.647 ± 0.18.

And the “promoter activity interaction Z-score” value [6, 16]?
Its value is 0.0493 ± 0.044.

What about the “promoter activity interaction Z-score” value [6, 17] of the same molecule?
The value was 0.351 ± 0.19.

What about the “promoter activity interaction Z-score” value [6, 18] of the same molecule?
The value was 0.215 ± 0.16.

And the “promoter activity interaction Z-score” value [6, 19]?
The value was 1.65 ± 0.52.

And the “promoter activity interaction Z-score” value [6, 20]?
Its value is 0.956 ± 0.22.

And the “promoter activity interaction Z-score” value [6, 21]?
The value was 0.78 ± 0.098.

What about the “promoter activity interaction Z-score” value [6, 22] of the same molecule?
Its value is 3.05 ± 2.9.

What about the “promoter activity interaction Z-score” value [7, 8] of the same molecule?
Its value is 0.39 ± 0.18.

And the “promoter activity interaction Z-score” value [7, 9]?
The value was -0.768 ± 0.45.

And the “promoter activity interaction Z-score” value [7, 10]?
The value was -0.66 ± 0.14.

And the “promoter activity interaction Z-score” value [7, 11]?
The value was -0.318 ± 0.13.

What about the “promoter activity interaction Z-score” value [7, 12] of the same molecule?
Its value is 0.0127 ± 0.24.

What about the “promoter activity interaction Z-score” value [7, 13] of the same molecule?
The value was -1.38 ± 0.97.

What about the “promoter activity interaction Z-score” value [7, 14] of the same molecule?
Its value is -0.333 ± 1.4.

What about the “promoter activity interaction Z-score” value [7, 15] of the same molecule?
Its value is -0.0456 ± 0.47.

What about the “promoter activity interaction Z-score” value [7, 16] of the same molecule?
The value was 0.177 ± 1.4.

What about the “promoter activity interaction Z-score” value [7, 17] of the same molecule?
The value was -0.63 ± 0.74.

And the “promoter activity interaction Z-score” value [7, 18]?
The value was 0.449 ± 2.3.

What about the “promoter activity interaction Z-score” value [7, 19] of the same molecule?
Its value is 0.434 ± 0.85.

And the “promoter activity interaction Z-score” value [7, 20]?
Its value is 1.66 ± 1.9.

And the “promoter activity interaction Z-score” value [7, 21]?
The value was -1.14 ± 3.2.

What about the “promoter activity interaction Z-score” value [7, 22] of the same molecule?
The value was 0.542 ± 0.66.
